Sampled rows, rich in hits. Any-hit rate of the full collection: about 11%.
JMJD2E inh = blocks human JMJD2E demethylase activity; AID 2147; JMJD2E catalytic domain, FDH-coupled NADH fluorescence (FDH is formaldehyde dehydrogenase); actives 1.6% (n = 230,000); B2RXH2; Potency, µM (top dose mostly 57.1 µM), for inactives: top-dose activity change, negative = inhibition, actives largely listed as inhibitors;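 note: potency is the fitted concentration of half-maximal effect; 0% = wells with enzyme and -100% = buffer wells without enzyme; nearly all actives have a fitted effect of over 50% in size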
Target sequence (B2RXH2 1-337 limits assumed): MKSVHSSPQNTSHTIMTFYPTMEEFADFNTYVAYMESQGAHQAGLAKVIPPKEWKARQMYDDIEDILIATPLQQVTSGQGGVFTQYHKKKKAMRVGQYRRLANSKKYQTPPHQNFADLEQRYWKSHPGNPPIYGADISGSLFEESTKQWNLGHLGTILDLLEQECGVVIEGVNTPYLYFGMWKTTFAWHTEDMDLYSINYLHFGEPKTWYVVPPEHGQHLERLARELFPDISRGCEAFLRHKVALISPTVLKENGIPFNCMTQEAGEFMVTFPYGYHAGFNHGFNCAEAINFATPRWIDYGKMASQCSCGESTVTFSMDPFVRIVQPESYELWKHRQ
ALDH1A1 block = blocks purified human ALDH1A1 activity | P00352 | Purified ALDH1A1, NADH fluorescence, propionaldehyde substrate | Potency, µM (highest dose often 75.3 µM), inactives show top-dose activity, negative = inhibition, actives largely listed as inhibitors | actives 7.3% (n = 220,000);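 note: potency is the fitted concentration of half-maximal effect; plate controls were no enzyme wells and a reference inhibitor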
HPGD block = blocks human HPGD enzyme activity; P15428; purified HPGD, NADH fluorescence kinetic, PGE2 substrate; Potency, µM, without a hit: at the highest dose activity change, negative = inhibition, usual class: inhibitors; actives 4.3% (n = 150,000); AID 894; note: potency is the fitted concentration of half-maximal effect
Target sequence (P15428 whole entry, looked up): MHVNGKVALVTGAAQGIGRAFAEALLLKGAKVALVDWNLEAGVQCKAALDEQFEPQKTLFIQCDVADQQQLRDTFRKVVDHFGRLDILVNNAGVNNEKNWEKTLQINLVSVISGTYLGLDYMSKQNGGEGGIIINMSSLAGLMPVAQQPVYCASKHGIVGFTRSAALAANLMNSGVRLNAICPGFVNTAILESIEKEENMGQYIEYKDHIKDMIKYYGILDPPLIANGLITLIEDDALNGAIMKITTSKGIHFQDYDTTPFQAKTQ
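NADH formation kinetics: reaction with 30 uM PGE2 and 1 mM NAD+ (final), 20 nM enzyme, Tris-HCl pH 8 with Tween 20, after 15 min compound preincubation at room temperature. Fluorescence change, last versus first of five reads.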
PNC assembly inh = perinucleolar compartment assembly inhibition. PC3M PTB-GFP, PNC prevalence imaging, 16 h; hits give low values. activity change (PNC), negative = inhibition, % at 10 µM. actives 3.1% (n = 140,000). AID 2417;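 active = readout at or below -70, meaning at least 70% loss of cells showing the perinucleolar compartment, a nuclear body marking cancer cells; inconclusive = readout between -30 and a set limit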;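 note: plate controls were DMSO wells for no effect and camptothecin positive control wells for full effect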
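Compounds are pinned in duplicate onto adhered PC3M cells stably expressing GFP-tagged PTB and incubated 16 h at 37 C. Cells are then fixed, nuclei stained with Hoechst, and PNC-positive cells counted.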
Numbers without * were called inactive; ? = inconclusive; nt = not tested or not shown; [ ] = another dose, or the depositor's remark. Unless noted, calls come from the whole dose curve; as a rule, active = well fitted inhibition curve with a large enough effect (not every such curve was filed as active); inconclusive = small, poorly fitted or top-dose-only effect, or another doubt; inactive = no such curve, though single readings can be large or run the other way. Unless noted, % is set by controls: 0 for no effect and ±100 for the full control effect.

SMILES	JMJD2E inh	ALDH1A1 block	HPGD block	PNC assembly inh
Cc1c(C(=O)NCc2ccc3c(c2)OCO3)oc2ccc(S(=O)(=O)N3CCCC3)cc12	35.5µM*	?	?	?
COc1ncc2nc(-c3cn(C)c4ccccc34)c(=O)n(CCc3ccccc3)c2n1	nt	15.1%	nt	nt
O=C(NNC(=O)c1cc([N+](=O)[O-])ccc1Cl)c1cccs1	0.4%	24.9%	-9.5%	?
O=C(CSc1cccc2cccc(Cl)c12)OCC(=O)N1CCN(C(=O)c2ccco2)CC1	-2.9%	11.2µM*	?	-7.8
COC(=O)C(NNc1ccccc1)(NC(=O)c1ccc(F)cc1)C(F)(F)F (configuration not stated)	nt	?	-13.7%	-3.9
CC12CN3CC(C)(CN(C1)C3c1c[nH]c3ccccc13)C2=O (configuration not stated)	5.0%	-2.4%	nt	nt
COc1ccc(CCN2CC34C=CC(O3)C(C(=O)NCc3ccccc3)C4C2=O)cc1OC (configuration not stated)	0.5%	-5.6%	10µM*	5.1
c1ccc2c(c1)[nH]c1nc(SCCN3CCOCC3)nnc12	0.0%	?	31.6µM*	-26.4
CCn1c(CNc2ccc(Cl)cc2)nnc1SCC(=O)OC1CCCCC1	15.3%	?	-18.5%	-6.4
CC(C)(c1ccccc1)c1ccc(OCCCN2CCNCC2)cc1	-9.9%	15.8µM*	nt	nt
Cc1cccc([C@@H]2CN(C)CCc3c2cc(O)c(O)c3Cl)c1	14.1µM*	-8.0%	-0.9%	nt
COc1ccc(N2CCN(C(=O)CCc3ccc(S(=O)(=O)NCC(C)C)cc3)CC2)cc1	6.0%	12.6µM*	-2.3%	?
Cc1cccc(C)c1NC(=O)N1C2CCCC1CC(NC(=O)C(C)(C)C)C2 (configuration not stated)	0.2%	15.1%	-1.5%	-96.4*
CC(C)(C)c1ccc(OCCC(=O)Nc2cccc(S(=O)(=O)N3CCCCC3)c2)cc1	-11.2%	?	-15.0%	37.6
CCOC(=O)c1c(NC(=O)C2CCCO2)sc2c1CCC2 (configuration not stated)	-27.7%	22.4µM*	-19.1%	?
COC(=O)CN1C(=O)C2(C(C#N)=C(N)Oc3c2c(C)nn3-c2ccccc2)c2ccccc21 (configuration not stated)	-18.3%	0.141µM*	-13.0%	288.9
O=C(Cn1cnc2cc([N+](=O)[O-])ccc2c1=O)NC1CCS(=O)(=O)C1 (configuration not stated)	?	-1.6%	nt	nt
CC(C)(C)c1ccc(CNc2cc(N3CCOCC3)ccc2[N+](=O)[O-])cc1	-15.2%	1.58µM*	nt	21.9
O=C(NC(=S)Nc1ccccc1N1CCCC1)c1cccc(F)c1	-11.9%	8.91µM*	nt	nt
CCC(C)N=C1Sc2nc3ccc(C)cc3cc2CN1CCOC (configuration not stated)	-8.7%	14.1µM*	nt	nt
O=C(CSc1ccc(-c2ccco2)nn1)c1cccc([N+](=O)[O-])c1	9.0%	22.4µM*	-23.2%	43.9
O=c1c2c(nc3n1CCS3)c1cc(F)ccc1n2Cc1cc(=O)n2cc(Cl)ccc2n1	6.8%	nt	nt	nt
Cc1c(-c2ccn[nH]2)cc(NC(=O)c2ccc(Cl)cc2)c(=O)n1N	-3.7%	6.9%	nt	nt
CCC(=O)N1CCc2cc(S(=O)(=O)CCC(=O)Nc3cccc(C)n3)ccc21	-6.6%	-2.4%	nt	nt
O=C(Nc1ccc(Cl)cc1)N1CCC(CO)(Cc2ccccc2)CC1	-14.2%	12.6µM*	nt	nt
SMILES	JMJD2E inh	ALDH1A1 block	HPGD block	PNC assembly inh
O=C(CCl)NC(=O)NC12CC3CC(CC(C3)C1)C2	-2.5%	7.94µM*	-9.0%	28.8
CCn1cc(CNCc2cn(C)nc2-c2ccc(C3CCCCC3)cc2)cn1	2.7%	?	nt	nt
CCOc1ccccc1N(CC(=O)N1CCCCCC1)S(C)(=O)=O	3.6%	16.1%	0.3%	-22.8
CCN(CC(=O)NCc1ccc(Cl)cc1)C(=O)c1ccc(S(=O)(=O)N(C)C)cc1	-3.0%	?	nt	nt
CC(=O)Nc1ccc(Oc2cncc(Cl)c2)nc1	-7.1%	nt	nt	nt
BrC(/C=N/Nc1nc(N2CCOCC2)nc(N2CCOCC2)n1)=C/c1ccccc1	-4.6%	?	15.8µM*	-95.6*
O=C(COc1cc(O)c2c(=O)c3ccccc3oc2c1)OCc1ccccc1	-22.8%	nt	nt	nt
Cc1ccc(C(=O)Nc2ncc(Cc3ccc(SC(F)F)cc3)s2)cc1	?	0.0%	-5.6%	-82.4*
NS(=O)(=O)c1ccc(NC(=O)CN2CCCN(S(=O)(=O)c3ccc(F)cc3)CC2)cc1	-1.5%	?	nt	nt
Cc1ccc(-n2nc(C)c3c2OC(N)=C(C#N)C3c2ccoc2)cc1 (configuration not stated)	10µM*	0.891µM*	-27.8%	-9.9
CCN1CCN(C(=O)NC(C(=O)NC2C(=O)N3C(C(=O)O)=C(CSc4nnnn4C)CSC23)c2ccc(O)cc2)C(=O)C1=O (configuration not stated)	1.8%	-3.2%	-16.2%	nt
CN(Cc1cccc2ccccc12)Cc1cccc2ccccc12	nt	9.9%[13.5 µM]	-4.7%	nt
CCn1c(SCC(=O)Nc2cc(C)on2)nnc1-c1c[nH]c2ccccc12	11.2%	28.2µM*	nt	nt
Cc1cccc(/C=N/n2c(-c3ccncc3)n[nH]c2=S)c1	?	-13.0%	15.8µM*	?
COC(=O)CN1C(=O)C2(OCCCO2)c2cc(Br)ccc21	2.5%	-1.8%	-6.8%	-3.8
COc1ccc(N2C(=O)CSC2c2cccs2)cc1 (configuration not stated)	-8.1%	?	-5.4%	-113.8*
COc1ccc(CCNC(=O)CCCOc2ccc(C)cc2)cc1OC	0.3%	28.2µM*	-22.4%	15.4
Nc1nc(NCCc2ccc(O)cc2)nc2nc(-c3ccco3)nn12	5.2%	-6.3%	-14.3%	nt
O=C(CCc1ccccc1)NCCSc1ccccc1	-1.6%	-1.1%	nt	nt
CCOC(=O)CSc1n[nH]c(-c2ccco2)n1	5.3%	0.7%	?	24.0
Cc1nc(NC(=O)CSc2nc3cccnc3n2C2CCCCC2)sc1C	-15.7%	-3.1%	-12.0%	-124.9*
CC(C)(C)c1ccc(S(=O)(=O)CCc2ccccn2)cc1	-0.2%	7.08µM*	-13.5%	?
COc1ccc(-n2c(SCC#N)nnc2-c2ccc(NS(=O)(=O)c3ccc(C)cc3)cc2)cc1	-7.3%	?	14.1µM*	?
N#Cc1cccc(NC(=O)N2CC[C@@]3(CCCN(S(=O)(=O)c4ccccc4)C3)C2)c1	nt	-1.2%	-6.4%	nt
CCOC(=O)N/N=C(\c1ccccc1)C(O)c1ccccc1 (configuration not stated)	-1.1%	4.7%	nt	nt
Oc1ccc2ccccc2c1CN1CCN(c2ccccc2)CC1	?	?	?	-2.4

Bioassay records: PubChem, National Center for Advancing Translational Sciences (NCATS)
